Laboratory results taken from PubChem BioAssay (Tox21).
“And” between values parts separate entries of the source, which are not always exact repeats. Equal values may be shown once. Results filed as inconclusive are left out. Where a call stands in place of a potency, no number is given. Some structures have more than one record in an assay (separate samples or runs), and their calls can disagree. The source made the active and inactive calls. Calls follow the shape of the dose curve; as a rule, active = well fitted curve in the direction sought with a large enough effect in the repeat runs; inconclusive = weak or mixed curves; inactive = no such curve, though single readings can be large; an effect the other way counts as inactive or inconclusive.

Columns and labels:
[1] = A CellTox Green Cytotoxicity Assay to monitor cytotoxicity in HEK293 cells - 32 hour (AID 1224881); also: nearly all actives have a fitted effect of over 40% in size; also: potency is read from the fitted curve at half-maximal effect
Summary of the method: (§1)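 Fluorescence from a DNA-binding dye excluded by viable cells was measured repeatedly in the same HEK293 wells (600 cells/well) during continuous compound exposure at 37 C. Each assay gives one read point: 0, 8, 16, 24, 32 or 40 h.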

[2] = A CellTox Green Cytotoxicity Assay to monitor cytotoxicity in HepG2 cells - 0 hour (AID 1224882); also: nearly all actives have a fitted effect of over 35% in size; also: potency is read from the fitted curve at half-maximal effect
Summary of the method: (§2)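 Real-time cytotoxicity: fluorescence of a cell-impermeant cyanine dye binding DNA of dead HepG2 cells, measured repeatedly (0–40 h) during compound exposure at 37 C. Cells seeded 600/well with reagent, dosed after 5 h.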

[3] = A CellTox Green Cytotoxicity Assay to monitor cytotoxicity in HepG2 cells - 32 hour (AID 1224883); also: nearly all actives have a fitted effect of over 50% in size; also: potency is read from the fitted curve at half-maximal effect
Summary of the method: as §2

[4] = A CellTox Green Cytotoxicity Assay to monitor cytotoxicity in HEK293 cells - 8 hour (AID 1224884); also: nearly all actives have a fitted effect of over 35% in size; also: potency is read from the fitted curve at half-maximal effect
Summary of the method: as §1

[5] = qHTS RealTime-Glo MT Cell Viability Assay in HepG2 cells - 16 hour (AID 1224885); also: nearly all actives have a fitted effect of over 50% in size; also: potency is read from the fitted curve at half-maximal effect
Summary of the method: (§3)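 Tox21 10K library screened in qHTS format on HepG2 cells carrying RealTime-Glo reagents. Compounds were added after a 5 h preincubation, and the luminescent signal from continuous culture was measured repeatedly during 40 h treatment.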

[6] = qHTS RealTime-Glo MT Cell Viability Assay in HEK293 cells - 24 hour (AID 1224886); also: nearly all actives have a fitted effect of over 50% in size; also: potency is read from the fitted curve at half-maximal effect
Summary of the method: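 Luminescence generated by NanoLuc from substrate produced by living HEK293 cells served as the viability signal. Each value reflects the reading at its stated time point during continuous 40 h compound exposure at 37 C.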

[7] = qHTS RealTime-Glo MT Cell Viability Assay in HepG2 cells - 0 hour (AID 1224889); also: nearly all actives have a fitted effect of over 50% in size
Summary of the method: as §3

[8] = A CellTox Green Cytotoxicity Assay to monitor cytotoxicity in HepG2 cells - 8 hour (AID 1224890); also: nearly all actives have a fitted effect of over 45% in size; also: potency is read from the fitted curve at half-maximal effect
Summary of the method: as §2

[9] = qHTS RealTime-Glo MT Cell Viability Assay in HEK293 cells - 8 hour (AID 1224887); also: nearly all actives have a fitted effect of over 50% in size; also: potency is read from the fitted curve at half-maximal effect
Summary of the method: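 Luminescence, which tracks viable cell number through reduction of the prosubstrate to a NanoLuc substrate, was read over continuous 37 C culture. Cells (600/well) were premixed with reagent and rested 5 h before 23 nL of compound in DMSO was pinned.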

[10] = A CellTox Green Cytotoxicity Assay to monitor cytotoxicity in HEK293 cells - 16 hour (AID 1224888); also: nearly all actives have a fitted effect of over 35% in size; also: potency is read from the fitted curve at half-maximal effect
Summary of the method: as §1

Row | SMILES | Potency [1] | Potency [2] | Potency [3] | Potency [4] | Potency [5] | Potency [6] | Potency [7] | Potency [8] | Potency [9] | Potency [10]
1 | O=C(CCCCl)c1ccc(F)cc1 | inactive | inactive | inactive | inactive | inactive | inactive | inactive | inactive |  | 
2 | [Cl-].[Cl-].[Cl-].[Yb+3] | inactive | inactive | inactive | inactive |  | inactive | inactive | inactive | inactive | inactive
3 | Oc1cccc(Cl)c1Cl | inactive | inactive | inactive | inactive | inactive |  | inactive | inactive | inactive | inactive
4 | CN=C=O | inactive | inactive | inactive | inactive |  | inactive | inactive | inactive |  | inactive
5 | CN | inactive | inactive | inactive | inactive |  | inactive | inactive | inactive | inactive | inactive
6 | CC1(C)C(C=C(Cl)Cl)C1C(=O)OC(C#N)c1ccc(F)c(Oc2ccccc2)c1 (stereo not drawn) | inactive | inactive | inactive | inactive |  | inactive | inactive | inactive |  | inactive
7 | COP(=S)(NC(C)C)Oc1ccc(C)cc1[N+](=O)[O-] (stereo not drawn) | inactive | inactive | inactive | inactive | inactive | inactive | inactive | inactive |  | inactive
8 | CCC[CH2][Sn]([CH2]CCC)([O]C(C)=O)[O]C(C)=O | 0.392 µM (active) | inactive | 0.221 µM (active) | inactive | 554 nM (active) | 0.0879 µM (active) | inactive | inactive |  | 
9 | CCNc1nc(NC(C)C(C)C)nc(SC)n1 (stereo not drawn) | inactive | inactive | inactive | inactive |  | inactive | inactive | inactive | inactive | inactive
10 | CCC[CH2][Sn]([CH2]CCC)([CH2]CCC)[CH2]CCC | 13.8 µM (active) | 38.9 µM (active) | 15.5 µM (active) | 49 µM (active) |  | 9.77 µM (active) | inactive | 21.9 µM (active) | 11 µM (active) | 24.5 µM (active)
11 | CC(C)N(C(=O)CCl)c1ccccc1 | inactive | inactive | 49 µM (active) | inactive |  | 49 µM (active) | inactive | inactive | inactive | 
12 | CC(C)c1c(CN(C)C(C)Cc2ccccc2)n(C)n(-c2ccccc2)c1=O (stereo not drawn) | inactive | inactive | inactive | inactive | inactive |  |  | inactive |  | inactive
13 | CCCCCCCCCCCCCCn1cc[n+](C)c1 | 34.7 µM (active) and 38.5 µM (active) and inactive | inactive | 21.9 µM (active) and 24.3 µM (active) and inactive | 55 µM (active) and 54.4 µM (active) and inactive | 39 µM (active) and 54.4 µM (active) and inactive | 7.78 µM (active) and 8.62 µM (active) | inactive | 39 µM (active) and 48.5 µM (active) and inactive |  | 
14 | Cc1ccc(C)c2ccccc12 | 38.9 µM (active) | inactive | inactive | inactive | inactive | inactive | inactive | inactive |  | 
15 | CC(=O)O.CC(=O)O.CC(=O)O.CC(=O)O.CC(=O)O.CC(=O)O.CC(=O)O.O.O.[Cr].[Cr].[Cr] | inactive | inactive | inactive | inactive |  | inactive | inactive | inactive | inactive | 
16 | NC1CCC(CC2CCC(N)CC2)CC1 (stereo not drawn) | inactive | inactive | inactive | inactive | inactive |  | inactive | inactive | inactive | inactive
17 | CC(C)Br | inactive | inactive | inactive | inactive | inactive | inactive |  | inactive |  | inactive
18 | O=C(N[C@@H]1N=C(c2ccccc2F)c2cccc3c2N(CC3)C1=O)c1cc2ccccc2[nH]1 | 6.01 µM (active) | 26.8 µM (active) | 19 µM (active) | 9.52 µM (active) |  | inactive | inactive | 21.3 µM (active) |  | 5.35 µM (active)
19 | Clc1ccc(C(Cl)(Cl)Cl)cc1Cl | 33.9 µM (active) | inactive | 47.9 µM (active) | 42.7 µM (active) |  | 33.9 µM (active) | inactive | 47.9 µM (active) |  | 38.1 µM (active)
20 | CN/C(=N\[N+](=O)[O-])NCc1cnc(Cl)s1 | inactive | inactive | inactive | inactive |  | inactive | inactive | inactive | inactive | 
21 | Nc1nc(N)c(N)c(N)n1 | 49.2 µM (active) | 49.2 µM (active) | 55.2 µM (active) | 49.2 µM (active) |  | inactive | inactive | 49.2 µM (active) | inactive | 55.2 µM (active)
22 | [C-]1=CC=CC1.[Cl][Zr+2][Cl].c1cc[cH-]c1 | inactive | inactive | inactive | inactive |  |  | inactive | inactive |  | inactive
23 | CCOC(=O)Cc1ccccc1 | inactive | inactive |  | inactive | inactive | inactive | inactive | inactive |  | inactive
24 | CC1(C)[C@H](/C=C2\CCSC2=O)[C@@H]1C(=O)OCc1coc(Cc2ccccc2)c1 | inactive | inactive | inactive | inactive |  |  | inactive | inactive | 38.9 µM (active) | inactive
